The panel holds about 83,000 compounds, 20% with a hit somewhere; the sample as a whole holds those more often.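 Compound tested at a single concentration for 48 hours in 96-well plates; a percent growth value below 10 was scored as active.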 Unmarked numbers belong to inactive results. Calls of active or inactive are those of the source.

In the assay the test system is OVCAR-3 ovarian. The experiment in a line: NCI-60 one-dose screen, 48 h (100 = growth as untreated, 0 = no growth, -100 = all killed). The conditions noted are these: 10 µM unless noted.
With `C=CCn1c(C)nc2cc(Nc3nc(N4CCCC4)nc4ccccc34)ccc21`, the growth is 105%.
As for `Cc1ccc(/C=C/c2c(C(=O)/C=C/c3ccc(Cl)cc3)c(C)nc3ccccc23)cc1`, the figure is -46.2% (active); as for `COc1cc(/C=C/C(=O)c2cccc(-n3cc(-c4ccccc4)[nH]c3=O)c2)ccc1O`, 6.11% (active).
Turning to `C=CCOC1=CC(=O)c2ccccc2C1=O`, the growth is -13.4% (active).
For the molecule `Cn1cc(-c2csc(-c3ccccc3)n2)c2cccnc21`, the growth is -31.8% [100 µM] (active).
Then `c1ccc(-c2nc([P+](c3ccccc3)(c3ccccc3)c3ccccc3)c(N3CCOCC3)o2)cc1`, with 11%.
As for `O=C(COc1ccc(/C=C2\Oc3ccccc3C2=O)cc1)Nc1nc2c(s1)CCCC2`, the figure is 29.3%; as for `COc1ccc(C2c3ccc4ccccc4c3Oc3nc(C)[nH]c(=O)c32)cc1` (centres undefined), 108%.
As for `CN(C)c1ccc(-c2ccc3[nH]c(=O)nc(-c4ccccc4)c3c2)cn1`, the figure is 5.38% (active); as for `O=C1/C(=C\c2c[nH]c3ccccc23)c2ccccc2N1c1c(Cl)cccc1Cl`, -27.8% (active); as for `Cc1cc(/C=C\c2ccc3ccccc3[n+]2C)c(O)c2ncccc12`, 25.8%.
For `O=C1N=c2cc3c(cc2=C/C1=C/c1sc(=S)n(CCc2ccc(O)cc2)c1O)OCCO3`, the growth was 76.1%.
On to `N#Cc1nc(C#N)c(Sc2ccccc2)c(Sc2ccccc2)c1Sc1ccccc1`, for which the growth was -87.7% (active).
As for `Cc1cc(NCCCCNc2ccnc3cc(Cl)ccc23)nc(Nc2ccc(C(=O)N3CCCC3)cc2)n1`, the figure is 60.6%.

(Values after PubChem BioAssay (NCI).)
